Assay [1] relates to TRPC4 beta (transient receptor potential cation channel C4), mouse. Put plainly: TRPC4 cation channel opening, retest – cell-based, Fluo4 calcium, HEK293 TRPC4beta/mu-opioid, duplicates, 10 µM, confirmation (AID 2426;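 active = fluorescence ratio normalized to control raised more than 50% in primary screen plus both repeat runs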). The note with it: Fluo4 calcium fluorescence, at 10 µM; stronger effect = higher value.
The subject of assay [2] is transient receptor potential cation channel C4 beta (TRPC4), mouse. Put plainly: TRPC4 cation channel opening, second retest – cell-based, second round, Fluo4, HEK293 TRPC4beta/mu-opioid, 1 µM, confirmation (AID 2461;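 active = primary screen active and over 50% activation in each of two duplicate runs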). The note with it: Fluo4 calcium fluorescence, at 1 µM; stronger effect = higher value.
Assay [3] concerns TRPC4 (transient receptor potential cation channel C4 beta), mouse. Put plainly: potentiation of DAMGO EC20 TRPC4 response – cell-based, second round, Fluo-4, HEK293 TRPC4beta/mu-opioid, 1 µM, confirmation (AID 2554;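 active = primary screen hit whose fluorescence ratio, in both repeats, exceeds the weak agonist control mean by 3 SD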). The note with it: DAMGO EC20, Fluo-4 calcium flux, at 1 µM; stronger effect = higher value. Background: Calcium flux is commonly read through the fluorescence of an indicator in the cells.

Assay [4] has as its system TRPC4 beta (transient receptor potential cation channel C4), mouse. Put plainly: potentiation of DAMGO EC20 TRPC4 response – cell-based, Fluo-4, HEK293 TRPC4beta/mu-opioid, confirmation (AID 2555;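 active = primary screen hit whose calcium fluorescence ratio, in both repeats, exceeds the weak agonist control mean by 3 SD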). To be noted: DAMGO EC20, Fluo-4 calcium flux, at 10 µM; stronger effect = higher value.
The target in assay [5] is Short transient receptor potential channel 4 (Mus musculus) (UniProt Q9QUQ5). Put plainly: blockers of DAMGO-evoked TRPC4 calcium flux – cell-based, Fluo4, HEK293 TRPC4beta/mu-opioid, confirmation (AID 2636;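 active = calcium signal cut by more than 3 SD below the full-agonist control yet still positive, in both repeats and the earlier primary screen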). To be noted: at 10 µM; stronger effect = higher value.
Assay [6] shares this target. Put plainly: blockers of DAMGO-evoked TRPC4 calcium flux – cell-based, second round, Fluo4, HEK293 TRPC4beta/mu-opioid, 1 µM, confirmation (AID 2637;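 active = calcium signal ratio cut to more than 3 SD under the fully stimulated control mean yet still positive, in both repeats and the primary screen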). To be noted: at 1 µM; stronger effect = higher value.
For assay [7] the target is unchanged. Put plainly: calcium entry via TRPC4 opening agents – cell-based, HEK293 TRPC4/mu-opioid, Fluo-4 calcium, dose response (AID 434937;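 active = primary screen activator hit with a dose response curve and TRPC4 channel activation at any tested dose; inactive = no activation, no dose response, or not a primary hit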).
Assay [8] has the same target. Put plainly: potentiation of DAMGO-evoked TRPC4 calcium signal – cell-based, HEK293 TRPC4/mu-opioid, Fluo-4 calcium, EC20 DAMGO, dose response (AID 434941).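 Note: calcium entry triggered by an EC20 dose of DAMGO at the co-expressed mu-opioid receptor.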
For assay [9] the target is unchanged. Put plainly: block of DAMGO-driven TRPC4 calcium entry – cell-based, HEK293 TRPC4/mu-opioid, Fluo-4 calcium, dose response (AID 434942;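 active = primary screen inhibitor hit that blocks the TRPC4 channel at some tested dose, yielding a dose curve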).
The target of assay [10] is Short transient receptor potential channel 6 (Mus musculus) (UniProt Q61143). Put plainly: TRPC6 blockade by TRPC4 inhibitor hits – cell-based, HEK293, membrane potential dye, duplicate, selectivity assay for TRPC4 inhibitor project, confirmation (AID 434948;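 active = active in primary screen and both duplicates, each dropping signal beyond three positive-control SD with fluorescence still positive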). To be noted: HEK293 TRPC6, membrane potential dye fluorescence, at 10 µM, stimulated with maximal-effect acetylcholine; stronger effect = higher value.

Assay [11] has the same target. Put plainly: TRPC6 opening by TRPC4 activator hits – cell-based, HEK293, membrane potential dye, duplicate, selectivity assay for TRPC4 activator project, confirmation (AID 434950;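 active = membrane potential signal rise above negative control mean plus 3 SD in both duplicates, also active in the earlier TRPC4 screen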). The note with it: HEK293 TRPC6, membrane potential fluorescence, at 10 µM; activation: stronger effect = higher value; outcome: activation.
Assay [12] shares this target. Put plainly: positive modulators of mouse TRPC6 channel – HEK293 cells, membrane potential dye, duplicate, selectivity assay for TRPC4 potentiator project, confirmation (AID 434952;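 active = compound raising the membrane signal above positive-control mean plus 3 SD in both repeats, and a primary screen hit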). The note with it: HEK293 TRPC6, membrane potential dye fluorescence, at 10 µM, maximal acetylcholine added after compound; stronger effect = higher value.
For assay [13], the target named is Short transient receptor potential channel 4 (Mus musculus) (UniProt Q9QUQ5). Put plainly: calcium flux activators in TRPC4/5HT1a cells, counter-screen for TRPC4 activator project, cell-based, second counter screen, HEK293 TRPC4/5HT1a, Fluo-4 (AID 434977;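 active = calcium signal rise above buffer-control mean plus 5 SD in both duplicates, and also a hit in the primary screen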). To be noted: Fluo-4 calcium flux, at 10 µM; stronger effect = higher value.
Assay [14] in a line: serotonin-gated TRPC4 signal block – cell-based, second counter screen, HEK293 TRPC4/5HT1a, Fluo-4, counter-screen for TRPC4 inhibitor project, confirmation (AID 434978;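 active = primary screen active whose calcium signal fell more than 3 SD beyond the full-serotonin control mean in both duplicate plates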;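 for outcome: serotonin given first at submaximal then at maximal dose after compound preincubation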). To be noted: Fluo-4 calcium flux, at 10 µM, serotonin added to trigger calcium flux; stronger effect = higher value.
Assay [15] relates to TRPC4 (mouse), co-expressed with 5HT1a in HEK293. Put plainly: enhancement of serotonin-evoked TRPC4 response – cell-based, second counter screen, HEK293 TRPC4/5HT1a, Fluo-4, counter-screen for TRPC4 potentiator project, confirmation (AID 434979;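 active = signal rise over 3 SD above mean of control wells given weak agonist, in both repeats and first screen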). To be noted: Fluo-4 calcium flux, at 10 µM, serotonin added at its EC20 dose; stronger effect = higher value. (In general: Counterscreens check selectivity or assay interference.)

Assay [16] is described as follows: nonspecific calcium rise without TRPC4 – cell-based, HEK293 mu-opioid receptor line, counter-screen for TRPC4 activator project, confirmation (AID 449723;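 active = hit in primary screen, with calcium signal over 5 SD above buffer well mean in both duplicates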;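 note: counter screen cells carry the mu-opioid receptor alone and lack TRPC4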). To be noted: HEK293 mu-opioid cells, Fluo-4 calcium fluorescence, at 10 µM; stronger effect = higher value.
The nature of assay [17]: nonspecific potentiation of DAMGO calcium response – cell-based, HEK293 mu-opioid receptor line, counter-screen for TRPC4 allosteric potentiator project, confirmation (AID 449724;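 active = calcium signal rise more than 3 SD above the low-dose agonist control mean, in both duplicate plates and the primary screen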;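 note: HEK293 cells carrying mu-opioid receptor only with no TRPC4 channel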). To be noted: HEK293 mu-opioid receptor cells, Fluo-4 calcium flux, at 10 µM, compound added before EC20 DAMGO stimulus; stronger effect = higher value.

Each structure is given as a SMILES string. For part of these data: Measured potencies and affinities stand elsewhere. Calls of active or inactive are those of the source.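 Rule for the calls, unless noted: active = earlier screen potentiator hit that boosts the TRPC4 ion channel at some dose, with a dose response; inactive = no potentiation, no dose response, or not a prior hit.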

Sequence of Short transient receptor potential channel 4 (Mus musculus) (Q9QUQ5 whole entry, looked up): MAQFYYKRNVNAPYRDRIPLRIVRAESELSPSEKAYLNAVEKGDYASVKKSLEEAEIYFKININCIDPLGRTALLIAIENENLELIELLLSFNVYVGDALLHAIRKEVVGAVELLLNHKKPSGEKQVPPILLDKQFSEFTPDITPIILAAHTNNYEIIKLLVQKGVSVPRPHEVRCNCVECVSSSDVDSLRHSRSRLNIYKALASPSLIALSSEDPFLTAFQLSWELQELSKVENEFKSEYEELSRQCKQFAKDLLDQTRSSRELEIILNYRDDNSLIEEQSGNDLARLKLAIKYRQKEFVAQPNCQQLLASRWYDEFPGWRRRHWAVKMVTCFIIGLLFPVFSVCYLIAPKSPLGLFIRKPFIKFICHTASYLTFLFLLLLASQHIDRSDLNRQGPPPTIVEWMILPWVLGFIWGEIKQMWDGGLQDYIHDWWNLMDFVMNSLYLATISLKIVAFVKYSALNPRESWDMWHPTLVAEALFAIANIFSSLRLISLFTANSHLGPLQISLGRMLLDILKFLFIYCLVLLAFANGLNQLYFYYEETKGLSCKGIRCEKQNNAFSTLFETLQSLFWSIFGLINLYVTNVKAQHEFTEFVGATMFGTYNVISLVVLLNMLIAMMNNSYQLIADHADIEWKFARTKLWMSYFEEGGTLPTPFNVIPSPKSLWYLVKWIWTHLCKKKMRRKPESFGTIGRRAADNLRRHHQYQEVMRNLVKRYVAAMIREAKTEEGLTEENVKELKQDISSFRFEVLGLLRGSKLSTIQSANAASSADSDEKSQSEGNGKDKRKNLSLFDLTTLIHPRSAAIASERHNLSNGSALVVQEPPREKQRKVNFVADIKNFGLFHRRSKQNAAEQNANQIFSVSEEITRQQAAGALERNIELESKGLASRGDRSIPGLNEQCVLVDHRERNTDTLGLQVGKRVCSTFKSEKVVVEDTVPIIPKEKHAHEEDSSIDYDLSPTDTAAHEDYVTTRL
Sequence of Short transient receptor potential channel 6 (Mus musculus) (Q61143 whole entry, looked up): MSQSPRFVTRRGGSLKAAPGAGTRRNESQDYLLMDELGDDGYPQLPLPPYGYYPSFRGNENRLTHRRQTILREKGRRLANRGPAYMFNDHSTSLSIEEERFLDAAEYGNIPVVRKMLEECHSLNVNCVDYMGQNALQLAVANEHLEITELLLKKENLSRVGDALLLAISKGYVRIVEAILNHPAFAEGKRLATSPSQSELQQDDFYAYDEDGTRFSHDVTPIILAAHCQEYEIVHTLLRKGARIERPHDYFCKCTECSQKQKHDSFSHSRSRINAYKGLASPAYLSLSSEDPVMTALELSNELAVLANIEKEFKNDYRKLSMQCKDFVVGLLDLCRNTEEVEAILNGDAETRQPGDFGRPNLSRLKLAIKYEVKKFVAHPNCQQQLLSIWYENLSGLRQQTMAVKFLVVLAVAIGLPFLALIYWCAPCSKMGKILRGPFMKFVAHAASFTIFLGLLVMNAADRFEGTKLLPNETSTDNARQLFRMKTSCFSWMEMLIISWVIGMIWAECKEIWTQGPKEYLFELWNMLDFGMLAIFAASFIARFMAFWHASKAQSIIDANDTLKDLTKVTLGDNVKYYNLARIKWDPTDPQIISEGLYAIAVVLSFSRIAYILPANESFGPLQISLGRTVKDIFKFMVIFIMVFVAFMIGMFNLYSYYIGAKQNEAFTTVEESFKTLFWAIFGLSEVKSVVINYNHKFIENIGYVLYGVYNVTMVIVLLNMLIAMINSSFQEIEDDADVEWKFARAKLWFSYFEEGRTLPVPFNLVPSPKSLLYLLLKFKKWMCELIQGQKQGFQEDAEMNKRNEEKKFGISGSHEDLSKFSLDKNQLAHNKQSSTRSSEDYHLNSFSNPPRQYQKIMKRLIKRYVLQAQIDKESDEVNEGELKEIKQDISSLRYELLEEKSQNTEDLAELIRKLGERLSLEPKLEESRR

Take `Fc1ccc2c(c1)C(c1ccncc1)=NNC(c1ccc(Cl)cc1)=N2`: the result in assay [1], in assay [2], in [3], in assay [4], in [5] and in [6] was inactive. In addition, the outcome in [7], in assay [8], in assay [9], in assay [10], in [11] and in [12] was inactive. In addition, the result in assay [13], in assay [14], in assay [15], in [16] and in assay [17] was inactive.
Consider `Cc1oc2c(c1C(=O)c1ccccc1)C(=O)C(=O)c1ccccc1-2`, for which the outcome in assay [1], in assay [2], in assay [3], in [4], in assay [6] and in assay [7] was inactive. Further, the result in assay [8], in [9], in assay [10], in assay [11], in assay [12] and in [13] was inactive. Moreover, the result in assay [15], in assay [16] and in assay [17] was inactive. Moreover, the inhibition in assay [5] was 68% (active); in assay [14], 30.8% (active).
Turning to `COc1cc(Cl)c(S(=O)(=O)N2CCN(Cc3ccc4c(c3)OCO4)CC2)cc1Cl`, the result in [1], in assay [2], in [3], in assay [5], in assay [6] and in [7] was inactive. For the same compound, the result in assay [8], in assay [9], in assay [10], in assay [11], in assay [12] and in assay [13] was inactive. Further, the outcome in assay [14], in [16] and in [17] was inactive. Moreover, the potentiation in [4] is 10% (active); in assay [15], 16.8% (active).
Consider `COC1=C(C)C(O)=C(C(=O)/C=C/c2ccccc2)C(=O)C1(C)C`, for which the outcome in assay [1], in assay [2], in [3], in [4], in assay [5] and in [6] was inactive. The result in assay [7], in assay [8], in assay [9], in assay [10], in assay [11] and in [12] was inactive. The outcome in [13], in [14], in [15], in assay [16] and in assay [17] was inactive.
On to `CCCCc1ccc(NC(=O)CSc2nnc(C)c(=O)n2N)cc1`, for which the outcome in [1], in assay [2], in assay [3], in assay [5], in assay [6] and in assay [7] was inactive. For the same compound, the result in assay [8], in assay [9], in assay [10], in assay [11], in assay [12] and in assay [13] was inactive. Moreover, the outcome in assay [14], in [16] and in assay [17] was inactive. The potentiation in assay [4] was 14% (active); in [15] it was 43.5% (active).
For the compound `CC(C)Oc1ccccc1C1CC(=O)Nc2cc3c(cc21)OCCO3` (stereo not given), the result in [1], in [2], in [3], in assay [5], in assay [6] and in [7] was inactive. For the same compound, the result in assay [8], in [9], in assay [10], in assay [11], in [12] and in [13] was inactive. In addition, the outcome in assay [14], in [16] and in assay [17] was inactive. For the same compound, the potentiation in assay [4] was 44% (active); in assay [15] it was 96.2% (active).
As to `CC(C)Oc1cc(N)c(Cl)cc1Cl`, the result in [1], in assay [2], in [3], in [4], in assay [5] and in assay [6] was inactive. Besides, the result in assay [7], in [8], in assay [9], in [10], in assay [11] and in assay [12] was inactive. The result in [13], in assay [14], in assay [15], in [16] and in assay [17] was inactive.
Turning to `O=S(=O)(c1ccccc1Cl)N1CCC(Cc2ccccc2)CC1`, the outcome in assay [1], in assay [2], in [3], in [5], in assay [6] and in [7] was inactive. Besides, the outcome in assay [8], in assay [9], in assay [10], in assay [11], in [12] and in assay [13] was inactive. Moreover, the outcome in [14], in assay [16] and in [17] was inactive. The potentiation in assay [4] was 16% (active); in assay [15] it was 6.72% (active).
Regarding `CC1(C)Cc2nc3oc4c(=O)n(CC(=O)Nc5ccccc5)cnc4c3cc2CO1`, the result in [1], in [2], in assay [3], in assay [4], in assay [5] and in assay [6] was inactive. The result in [7], in [8], in [9], in assay [10], in assay [11] and in [12] was inactive. Also, the result in [13], in assay [14], in [15], in assay [16] and in assay [17] was inactive.
For `CCOc1ccc(S(=O)(=O)N2CCN(C(=S)NC3CC3)CC2)cc1`, the outcome in assay [1], in [2], in assay [3], in assay [5], in assay [6] and in [7] was inactive. Moreover, the result in assay [8], in [9], in assay [10], in [11], in assay [12] and in assay [13] was inactive. For the same compound, the result in assay [14], in assay [16] and in assay [17] was inactive. For the same compound, the potentiation in assay [4] was 9% (active); in [15] it was 30.7% (active).
As for `Cc1cc2oc(C(=O)N(Cc3cccs3)C3CCS(=O)(=O)C3)cc(=O)c2cc1Cl` (stereo not given), the outcome in assay [1], in assay [2], in assay [3], in [5], in [6] and in assay [7] was inactive. Further, the outcome in [8], in [9], in assay [10], in [11], in [12] and in assay [13] was inactive. Also, the result in assay [14], in assay [16] and in assay [17] was inactive. For the same compound, the potentiation is 40% (active) in assay [4] and 66.3% (active) in [15].
For `CC1CCN(CCCCOc2ccc([N+](=O)[O-])cc2)CC1`, the outcome in [1], in assay [2], in [3], in assay [4], in assay [5] and in assay [6] was inactive. Moreover, the outcome in assay [7], in assay [8], in assay [9], in [10], in [11] and in [12] was inactive. The result in [13], in assay [14], in [15], in assay [16] and in [17] was inactive.
Take `Cc1cc(Cl)cc(Cl)c1OCCCCN(C)C`: the result in [1], in assay [2], in assay [5], in [6], in [7] and in assay [8] was inactive. For the same compound, the outcome in [9], in assay [10], in [11], in assay [12], in [13] and in assay [14] was inactive. Besides, the result in [16] and in assay [17] was inactive. For the same compound, the potentiation in assay [3] is 22% (active); in [4], 18% (active); in assay [15] it was 23.9% (active).
On to `CCN(CC)CCN(Cc1cc2ccc(C)cc2[nH]c1=O)C(=S)Nc1ccccc1C(=O)OC`, for which the result in assay [1], in assay [2], in assay [3], in assay [4], in assay [6] and in assay [7] was inactive. In addition, the result in assay [8], in assay [9], in [10], in [11], in assay [12] and in assay [13] was inactive. In addition, the result in [14], in [15], in assay [16] and in assay [17] was inactive. In assay [5], the inhibition was 85% (active).
On to `CCn1c2ccccc2c2cc(NC(=O)CN3CCCC3)ccc21`, for which the outcome in assay [1], in [2], in [3], in assay [5], in [6] and in [7] was inactive. In addition, the result in assay [8], in assay [9], in assay [10], in [11], in assay [12] and in assay [13] was inactive. For the same compound, the result in assay [14], in assay [16] and in assay [17] was inactive. The figures for the potentiation in [4] and in assay [15] were 33% (active) and 11.8% (active), respectively.

Usually inhibition stands for the percentage by which the read-out fell short of the control.

The values are drawn from PubChem BioAssay.
